The supplement of paper PMC11001985
Unmarked numbers belong to inactive results.

compound: C#CCNC(=O)CCSSCCC(=O)NCCc1ccc(C=O)c(C=O)c1; assay: lysine labeling ratio R10:1 (500 µM / 50 µM probe), SILAC-ABPP in living cells; higher = lower intrinsic lysine reactivity toward the probe, active = 2 or less; details: HeLa; probe concentrations 500 vs 50 µM
Outline: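 Each lysine carries an R value: the filtered median of MS1 peptide ratios of high probe to low probe, with the median then taken over forward and reverse replicates. These came from living SILAC light and heavy HeLa cells in PBS at room temperature labelled with an alkyne-tagged, disulfide-linked lysine probe at 500 µM or 50 µM, in forward and reverse swaps. The lysates were mixed, clicked to biotin-azide, trypsin-digested, captured on neutravidin, released by DTT, alkylated and run by LC-MS/MS on a TIMS-TOF Pro. The highest value allowed is 20.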

Sequence of UniProt P17342 (P17342 whole entry): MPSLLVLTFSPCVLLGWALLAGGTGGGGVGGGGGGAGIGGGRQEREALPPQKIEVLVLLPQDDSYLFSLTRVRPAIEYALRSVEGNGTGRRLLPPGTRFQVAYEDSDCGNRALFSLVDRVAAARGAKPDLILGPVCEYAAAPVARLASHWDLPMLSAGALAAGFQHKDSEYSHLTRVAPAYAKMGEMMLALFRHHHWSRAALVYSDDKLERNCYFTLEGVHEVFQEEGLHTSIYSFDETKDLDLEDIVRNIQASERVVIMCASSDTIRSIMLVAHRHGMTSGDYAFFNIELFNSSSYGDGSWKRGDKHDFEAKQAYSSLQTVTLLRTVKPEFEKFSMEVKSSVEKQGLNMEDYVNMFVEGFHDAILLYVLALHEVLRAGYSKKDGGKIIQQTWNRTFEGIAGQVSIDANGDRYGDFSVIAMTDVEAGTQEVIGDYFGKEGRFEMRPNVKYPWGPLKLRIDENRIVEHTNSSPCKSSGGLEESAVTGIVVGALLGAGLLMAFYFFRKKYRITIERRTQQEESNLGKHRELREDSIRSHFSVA
Sequence of UniProt P27816 (P27816 whole entry): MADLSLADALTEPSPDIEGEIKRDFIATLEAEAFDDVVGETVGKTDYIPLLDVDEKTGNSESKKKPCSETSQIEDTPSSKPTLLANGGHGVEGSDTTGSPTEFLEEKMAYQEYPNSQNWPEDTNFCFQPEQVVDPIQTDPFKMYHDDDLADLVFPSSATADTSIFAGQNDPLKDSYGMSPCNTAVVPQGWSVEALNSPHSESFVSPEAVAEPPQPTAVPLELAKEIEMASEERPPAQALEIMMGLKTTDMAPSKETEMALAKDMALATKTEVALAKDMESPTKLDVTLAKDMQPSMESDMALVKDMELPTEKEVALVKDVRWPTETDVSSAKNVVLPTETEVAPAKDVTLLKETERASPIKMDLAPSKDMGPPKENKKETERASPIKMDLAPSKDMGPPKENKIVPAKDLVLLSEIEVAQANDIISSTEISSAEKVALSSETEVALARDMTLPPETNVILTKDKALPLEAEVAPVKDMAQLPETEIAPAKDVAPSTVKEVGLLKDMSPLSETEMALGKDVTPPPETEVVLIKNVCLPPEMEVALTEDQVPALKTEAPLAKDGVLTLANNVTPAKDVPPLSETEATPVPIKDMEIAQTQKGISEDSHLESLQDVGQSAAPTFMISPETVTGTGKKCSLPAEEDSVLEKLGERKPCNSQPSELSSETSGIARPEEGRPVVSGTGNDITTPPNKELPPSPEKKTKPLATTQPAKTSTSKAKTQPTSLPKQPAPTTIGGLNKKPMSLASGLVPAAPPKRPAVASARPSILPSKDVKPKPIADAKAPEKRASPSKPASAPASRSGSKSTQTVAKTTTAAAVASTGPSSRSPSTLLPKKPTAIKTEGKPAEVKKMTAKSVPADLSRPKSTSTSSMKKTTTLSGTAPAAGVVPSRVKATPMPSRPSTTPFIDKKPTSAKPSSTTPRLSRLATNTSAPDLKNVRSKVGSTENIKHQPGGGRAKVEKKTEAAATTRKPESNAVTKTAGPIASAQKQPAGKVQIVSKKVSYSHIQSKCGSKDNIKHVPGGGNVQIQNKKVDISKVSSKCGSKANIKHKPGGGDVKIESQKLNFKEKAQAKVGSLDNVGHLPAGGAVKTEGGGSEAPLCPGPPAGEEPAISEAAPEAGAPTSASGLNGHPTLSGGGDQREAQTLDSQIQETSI
Sequence of UniProt P07237 (P07237 whole entry, looked up): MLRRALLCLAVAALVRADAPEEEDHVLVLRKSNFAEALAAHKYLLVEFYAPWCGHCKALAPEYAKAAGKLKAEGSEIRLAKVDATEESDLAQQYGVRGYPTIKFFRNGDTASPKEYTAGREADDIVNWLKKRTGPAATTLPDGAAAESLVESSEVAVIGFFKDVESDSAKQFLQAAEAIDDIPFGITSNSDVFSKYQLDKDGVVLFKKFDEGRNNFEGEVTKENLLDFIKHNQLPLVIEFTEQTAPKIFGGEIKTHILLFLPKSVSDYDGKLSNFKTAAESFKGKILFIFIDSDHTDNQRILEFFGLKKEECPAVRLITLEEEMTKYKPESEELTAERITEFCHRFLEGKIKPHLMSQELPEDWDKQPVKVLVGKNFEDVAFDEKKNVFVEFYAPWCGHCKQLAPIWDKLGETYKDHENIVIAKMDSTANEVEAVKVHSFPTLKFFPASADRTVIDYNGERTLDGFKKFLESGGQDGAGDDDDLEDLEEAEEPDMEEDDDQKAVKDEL
Sequence of UniProt P08195 (P08195 whole entry): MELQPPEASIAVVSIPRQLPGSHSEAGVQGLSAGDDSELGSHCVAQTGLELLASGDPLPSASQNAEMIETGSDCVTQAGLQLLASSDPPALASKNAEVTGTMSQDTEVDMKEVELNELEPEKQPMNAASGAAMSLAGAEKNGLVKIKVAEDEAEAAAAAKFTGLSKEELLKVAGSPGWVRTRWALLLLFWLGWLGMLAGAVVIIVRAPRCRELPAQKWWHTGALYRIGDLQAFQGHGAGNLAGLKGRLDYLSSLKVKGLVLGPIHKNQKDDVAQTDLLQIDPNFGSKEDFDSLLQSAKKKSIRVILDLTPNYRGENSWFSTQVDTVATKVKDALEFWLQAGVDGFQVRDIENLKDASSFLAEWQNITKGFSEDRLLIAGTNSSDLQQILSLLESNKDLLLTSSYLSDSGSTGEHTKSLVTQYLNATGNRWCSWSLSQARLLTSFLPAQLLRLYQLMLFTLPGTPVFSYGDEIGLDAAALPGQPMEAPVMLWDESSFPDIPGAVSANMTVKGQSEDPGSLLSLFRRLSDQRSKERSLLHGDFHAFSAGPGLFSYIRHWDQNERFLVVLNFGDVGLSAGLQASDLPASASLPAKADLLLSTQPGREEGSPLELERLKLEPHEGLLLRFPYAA
Sequence of UniProt Q14114 (Q14114 whole entry): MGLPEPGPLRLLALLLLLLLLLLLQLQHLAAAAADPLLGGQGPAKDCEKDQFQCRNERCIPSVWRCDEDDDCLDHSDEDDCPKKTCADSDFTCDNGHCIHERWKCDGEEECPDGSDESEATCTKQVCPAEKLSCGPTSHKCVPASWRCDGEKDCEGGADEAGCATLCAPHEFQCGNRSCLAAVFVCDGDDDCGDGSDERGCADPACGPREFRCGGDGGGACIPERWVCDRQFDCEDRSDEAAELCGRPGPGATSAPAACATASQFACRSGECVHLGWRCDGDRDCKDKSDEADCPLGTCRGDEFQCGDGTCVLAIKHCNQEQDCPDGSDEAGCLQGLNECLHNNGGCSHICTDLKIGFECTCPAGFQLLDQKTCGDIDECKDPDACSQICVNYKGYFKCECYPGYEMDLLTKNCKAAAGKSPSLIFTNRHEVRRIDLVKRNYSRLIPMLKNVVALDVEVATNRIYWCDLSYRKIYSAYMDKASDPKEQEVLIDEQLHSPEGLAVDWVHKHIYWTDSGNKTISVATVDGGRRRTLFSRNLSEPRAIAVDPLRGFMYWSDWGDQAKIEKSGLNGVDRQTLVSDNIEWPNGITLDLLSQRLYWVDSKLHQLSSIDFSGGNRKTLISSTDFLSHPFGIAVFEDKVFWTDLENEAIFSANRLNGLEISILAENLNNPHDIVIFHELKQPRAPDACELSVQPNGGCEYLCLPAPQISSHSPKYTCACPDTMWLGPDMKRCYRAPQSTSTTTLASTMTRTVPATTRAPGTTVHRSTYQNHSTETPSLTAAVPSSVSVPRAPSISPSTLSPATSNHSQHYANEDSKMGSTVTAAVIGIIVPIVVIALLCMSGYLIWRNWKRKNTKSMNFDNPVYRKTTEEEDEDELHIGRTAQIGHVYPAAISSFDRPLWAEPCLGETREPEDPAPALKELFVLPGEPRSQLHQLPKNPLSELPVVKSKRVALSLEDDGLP
Sequence of UniProt P00533 (P00533 whole entry): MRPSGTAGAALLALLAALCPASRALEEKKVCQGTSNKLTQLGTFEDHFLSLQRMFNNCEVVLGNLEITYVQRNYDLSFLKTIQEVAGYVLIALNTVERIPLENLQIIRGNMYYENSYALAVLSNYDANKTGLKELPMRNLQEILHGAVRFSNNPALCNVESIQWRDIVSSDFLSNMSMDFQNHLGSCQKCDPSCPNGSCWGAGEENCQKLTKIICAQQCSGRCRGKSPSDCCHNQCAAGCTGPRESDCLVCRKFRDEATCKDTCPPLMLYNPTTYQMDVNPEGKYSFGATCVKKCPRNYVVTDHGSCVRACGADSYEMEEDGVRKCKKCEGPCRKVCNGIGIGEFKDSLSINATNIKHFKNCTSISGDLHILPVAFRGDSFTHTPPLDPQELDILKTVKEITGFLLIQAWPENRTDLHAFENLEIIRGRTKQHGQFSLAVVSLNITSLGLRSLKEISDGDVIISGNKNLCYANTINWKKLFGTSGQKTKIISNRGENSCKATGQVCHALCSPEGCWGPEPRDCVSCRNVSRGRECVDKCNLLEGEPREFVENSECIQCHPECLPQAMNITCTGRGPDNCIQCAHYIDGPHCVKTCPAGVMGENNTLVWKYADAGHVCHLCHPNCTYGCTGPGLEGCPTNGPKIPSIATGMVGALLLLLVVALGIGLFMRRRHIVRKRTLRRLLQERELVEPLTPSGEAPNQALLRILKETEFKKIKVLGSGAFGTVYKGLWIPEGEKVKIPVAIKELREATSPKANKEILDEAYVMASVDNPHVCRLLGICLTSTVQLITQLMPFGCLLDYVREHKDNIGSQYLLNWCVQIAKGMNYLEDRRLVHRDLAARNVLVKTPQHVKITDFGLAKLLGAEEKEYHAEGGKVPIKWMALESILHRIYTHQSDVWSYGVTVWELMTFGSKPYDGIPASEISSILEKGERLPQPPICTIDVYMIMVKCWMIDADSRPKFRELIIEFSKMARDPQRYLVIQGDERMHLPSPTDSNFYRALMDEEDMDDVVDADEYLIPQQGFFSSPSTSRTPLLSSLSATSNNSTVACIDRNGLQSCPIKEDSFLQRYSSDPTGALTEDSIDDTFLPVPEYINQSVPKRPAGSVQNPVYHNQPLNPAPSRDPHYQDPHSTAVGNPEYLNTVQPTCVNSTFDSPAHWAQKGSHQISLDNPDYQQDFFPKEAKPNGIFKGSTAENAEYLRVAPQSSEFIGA

Target	lysine labeling ratio R10:1
FAS (lysine site: K126) (UniProt P25445)	2.16
CHCHD3 (lysine site: K63) (UniProt Q9NX63)	1.33 (active)
UniProt P46781 (lysine site: K66)	2.63
A2M (lysine site: K116) (UniProt P01023)	0.757 (active)
BPTF (lysine site: K604) (UniProt Q12830)	8.91
VIM (lysine site: K373) (UniProt P08670)	7.19
MAP4 (lysine site: K959) (UniProt P27816)	3.23
NPR3 (lysine site: K208) (UniProt P17342)	5.04
CCT3 (lysine site: K203) (UniProt P49368)	4.58
LRP8 (lysine site: K420) (UniProt Q14114)	0.962 (active)
SLC3A2 (lysine site: K245) (UniProt P08195)	5.72
TLN1 (lysine site: K2361) (UniProt Q9Y490)	5.09
P4HB (lysine site: K81) (UniProt P07237)	6.39
FRAS1 (lysine site: K1158) (UniProt Q86XX4)	1.34 (active)
EGFR (lysine site: K293) (UniProt P00533)	3.59
UniProt Q96TA1 (lysine site: K322)	5.91
HSPA9 (lysine site: K121) (UniProt P38646)	1.51 (active)
